Assay results taken from PubChem BioAssay AID1981 (Southern Research Specialized Biocontainment Screening …, 2009).
Out of some 2,200 compounds screened, about 480 (22%) were called active. No rule for the calls is given here. The list is a sample of the results. Measured potencies and affinities stand elsewhere.

Assay: S. Typhimurium GFP fluorescence modified counterscreen for PhoP regulon inhibitor project dose response (AID 1981)
Details: 4 h; series mostly up to 150 µM

For `COCCNC(=O)c1ccc(C(=O)NCCOC)s1`, which outcome is on record?
The outcome was “inactive”.

With `C/C(=C\c1ccco1)C1Nc2cccc3cccc(c23)N1` as the compound, how does the outcome read?
Its outcome is “inactive”.

With `Cc1ccc(C(=O)NCC(=O)NCC(=O)OCC(=O)c2ccc([N+](=O)[O-])cc2)cc1` as the compound, how does the outcome read?
Its outcome is “inactive”.

Which outcome does the source give for `CCCCn1c(-c2ccccc2)nc2c(=O)n(C)c(=O)[nH]c21` here?
Its outcome is “inactive”.

For `O=C(Cn1nc(Cl)nc1Cl)c1ccc2c(c1)OCCO2`, which outcome is on record?
Its outcome is “inactive”.

With `Cc1ccc2c(c1)C1CN(C)CCC1N2C(=O)COc1ccc(S(=O)(=O)N2CCOCC2)cc1` (centres undefined) as the compound, how does the outcome read?
The outcome was “inactive”.

Which outcome does the source give for `N#Cc1ccc(CSc2nnc(-c3ccncc3)n2CCc2ccccc2)cc1` here?
Its outcome is “inactive”.

With `O=C(Nc1ccsc1C(=O)NC1CCCCC1)c1ccccc1` as the compound, how does the outcome read?
Its outcome is “inactive”.

With `O=C(Nc1ccccn1)NC1CCCCC1` as the compound, how does the outcome read?
The outcome was “inactive”.

With `COc1ccc(-c2ccc(-c3noc(-c4cccs4)n3)c(OC)n2)cc1` as the compound, how does the outcome read?
Its outcome is “inactive”.

Which outcome does the source give for `CCn1cc(C(C)(C)C)c(C#N)c1NC(C)=O` here?
Its outcome is “inactive”.

With `Cc1c(C(c2cccc([N+](=O)[O-])c2O)c2c(C)n(C)n(-c3ccccc3)c2=O)c(=O)n(-c2ccccc2)n1C` as the compound, how does the outcome read?
The outcome was “inactive”.

For `Cc1[nH]n(-c2ccccc2)c(=O)c1-c1ccc(Cl)cc1`, which outcome is on record?
Its outcome is “inactive”.

For `O=C(CCNS(=O)(=O)c1cccc2nsnc12)NCc1cccs1`, which outcome is on record?
The outcome was “inactive”.

For `CCOC(=O)C1=C(C)NC(SCc2cc(=O)[nH][nH]2)=C(C#N)C1c1cccs1` (centres undefined), which outcome is on record?
Its outcome is “inactive”.

Which outcome does the source give for `COc1ccc(N2C(=O)C3CCCN3C2c2cccc(C)c2)cc1Cl` (centres undefined) here?
The outcome was “inactive”.

For `COc1nccnc1NS(=O)(=O)c1ccc(NC(=S)NC(=O)c2cccnc2)cc1`, which outcome is on record?
The outcome was “inactive”.

With `COc1cc(OC)c(C(=O)Nc2ccc(S(=O)(=O)Nc3ncccn3)cc2)cc1OC` as the compound, how does the outcome read?
The outcome was “inactive”.

With `Cc1ccn2cc(CSc3ccccc3N)nc2c1` as the compound, how does the outcome read?
Its outcome is “inactive”.

Which outcome does the source give for `Cc1cccc2cc(C#N)c(N3CCN(C)CC3)nc12` here?
Its outcome is “inactive”.

With `CCOC(=O)N1CCN(C(=O)C(NC(=O)c2ccc(CC)cc2)C(C)C)CC1` (centres undefined) as the compound, how does the outcome read?
The outcome was “inactive”.

Which outcome does the source give for `COc1c(Cl)cnn(-c2ccc(C)cc2)c1=O` here?
Its outcome is “inactive”.

For `O=C(CN1CC(c2ccccc2)CC1=O)N/N=C/c1cc(Br)ccc1O` (centres undefined), which outcome is on record?
Its outcome is “inactive”.

With `O=C(CSCc1ccccc1)N/N=C/c1ccccc1OCc1ccccc1` as the compound, how does the outcome read?
The outcome was “inactive”.

With `CC(C)(C)c1ccc(C2CC2C(=O)N/N=C\c2cc3ccccc3nc2Cl)cc1` (centres undefined) as the compound, how does the outcome read?
The outcome was “inactive”.

For `CC(C)c1ccc(C2NC(=O)NC3=C2CCc2ccccc23)cc1` (centres undefined), which outcome is on record?
Its outcome is “inactive”.

Which outcome does the source give for `O=C(NC1CCCCC1)C(c1ccncc1)N(CC1CCCO1)C(=O)C(F)(F)F` (centres undefined) here?
Its outcome is “inactive”.

Which outcome does the source give for `COc1ccc(Nc2nc(NCc3ccco3)nc(N/N=C/c3ccccc3Cl)n2)cc1` here?
The outcome was “inactive”.

With `CCOc1ccc(NC(=O)c2ccc(NC(=O)COC(=O)Cc3ccccc3)cc2)cc1` as the compound, how does the outcome read?
Its outcome is “inactive”.

For `Cc1ccc(NC(=S)NC(NC(=O)c2ccco2)C(Cl)(Cl)Cl)cc1` (centres undefined), which outcome is on record?
The outcome was “inactive”.

With `O=C(c1ccccc1)c1c2c(cc3sc4ccccc4[n+]13)-c1cccc3cccc-2c13` as the compound, how does the outcome read?
The outcome was “inactive”.

For `CN1C(=O)CC(P(=O)(c2ccccc2)c2ccccc2)N(C)C1=O` (centres undefined), which outcome is on record?
Its outcome is “inactive”.

With `COc1ccc(N2C(=O)CC(Sc3nc(C)c4c(n3)CCCC4)C2=O)cc1` (centres undefined) as the compound, how does the outcome read?
The outcome was “inactive”.

Which outcome does the source give for `COC(=O)c1cc(C#N)c(Oc2ccc(F)cc2)nc1C` here?
The outcome was “inactive”.

With `Nc1nc2ccccc2n1/N=C/c1ccc(-c2ccccc2)o1` as the compound, how does the outcome read?
The outcome was “inactive”.

With `CN(C)CCCN(C(=O)CCc1ccccc1)c1nc2ccc(Cl)cc2s1` as the compound, how does the outcome read?
Its outcome is “inactive”.

For `c1ccc(C2(CNc3ccccn3)CCCC2)cc1`, which outcome is on record?
Its outcome is “inactive”.

For `Cc1ccc(-n2ncc3c(N4CCN(c5ccccc5)CC4)ncnc32)c(C)c1`, which outcome is on record?
Its outcome is “inactive”.

Which outcome does the source give for `O=C(CC1SC(=NCc2ccccc2)NC1=O)Nc1ccccc1` (centres undefined) here?
Its outcome is “inactive”.

For `Cc1nn(C)c(C)c1S(=O)(=O)N1CCC(C(=O)NC2CCCCC2)CC1`, which outcome is on record?
The outcome was “inactive”.

With `COc1cc(NC(=O)CSc2nnnn2Cc2ccc3c(c2)OCO3)cc(OC)c1` as the compound, how does the outcome read?
Its outcome is “inactive”.

For `Cc1ccc(N)cc1-n1c(C)ccc1C`, which outcome is on record?
The outcome was “inactive”.

For `CC(C)(C)c1ccc(C(=O)Nc2ccc(C=C(C#N)C#N)cc2)cc1`, which outcome is on record?
The outcome was “inactive”.

Which outcome does the source give for `COCCSc1ccccc1C(=O)NCC1CCCO1` (centres undefined) here?
Its outcome is “inactive”.

For `Cn1c(NCc2cc(Br)ccc2O)nc2ccccc21`, which outcome is on record?
The outcome was “inactive”.

For `O=S(=O)(Nc1ccc2c(c1)nc1n2CCN(Cc2ccccc2)C1)c1ccc(Cl)cc1`, which outcome is on record?
Its outcome is “inactive”.

With `C=CCn1c(SCc2c(C(=O)OC)sc(N)c2C(=O)OC)nnc1-c1ccc(Cl)cc1` as the compound, how does the outcome read?
Its outcome is “inactive”.

Which outcome does the source give for `CCC(CC)C(=O)NCCc1ccc(OC)cc1` here?
Its outcome is “inactive”.

For `O=C(Cn1cnc2ccccc2c1=O)NCc1ccco1`, which outcome is on record?
The outcome was “inactive”.

For `CC(=O)NCCOc1c(C)cc(S(N)(=O)=O)cc1C`, which outcome is on record?
The outcome was “inactive”.

With `C=CCOc1ccc(CNc2nn[nH]n2)cc1` as the compound, how does the outcome read?
The outcome was “inactive”.

With `COC(=O)Cc1c(C)nc2nc(NCc3ccc(Cl)cc3)[nH]n2c1=O` as the compound, how does the outcome read?
The outcome was “inactive”.

Which outcome does the source give for `CN(C)C(=O)On1c(-c2ccccc2)nc2ccc(Cl)cc21` here?
The outcome was “inactive”.

Which outcome does the source give for `CC(C)N(Cc1nc(-c2ccccc2)no1)C(=O)CN(C)S(=O)(=O)c1ccccc1` here?
The outcome was “inactive”.

For `Cc1ccc(Nc2cc(C)nc3nc(C)nn23)cc1`, which outcome is on record?
The outcome was “inactive”.

Which outcome does the source give for `COc1ccc(Nc2nnc(SCc3cn4c(C)cccc4n3)s2)cc1` here?
The outcome was “inactive”.

With `CCOC(=O)N1CCN(S(=O)(=O)c2ccc(C(=O)NNc3nc4cc(C)cc(C)c4s3)cc2)CC1` as the compound, how does the outcome read?
Its outcome is “inactive”.

With `Cc1ccc(Nc2nc(Cl)nc(N(C)C#N)n2)cc1` as the compound, how does the outcome read?
The outcome was “inactive”.

With `Cc1ncc(C23CC4CC(CC(C4)C2)C3)[nH]1` as the compound, how does the outcome read?
The outcome was “inactive”.

For `CCN(CC)c1nc2n(c(=O)n1)CCO2`, which outcome is on record?
Its outcome is “inactive”.

With `COc1ccc2c(c1)cc1n2CCN2CCCN=C12` as the compound, how does the outcome read?
Its outcome is “inactive”.

With `C=CCSC1=Nc2sccc2C2=NC(=O)CN12` as the compound, how does the outcome read?
Its outcome is “inactive”.

Which outcome does the source give for `COc1ccc(NC(=O)CSc2nccn2-c2ccccc2)cc1` here?
The outcome was “inactive”.

For `O=C(/C=C/c1ccc2c(c1)OCO2)N1CCN(c2ccccc2F)CC1`, which outcome is on record?
The outcome was “inactive”.

With `OC(COCc1cccs1)CN1CCN(c2ccccn2)CC1` (centres undefined) as the compound, how does the outcome read?
The outcome was “inactive”.

For `N#Cc1c(-c2ccco2)cc(-c2ccc(F)cc2)nc1N`, which outcome is on record?
Its outcome is “inactive”.

With `CN1CCN(S(=O)(=O)c2ccc(N)cc2)CC1` as the compound, how does the outcome read?
Its outcome is “inactive”.

With `CC(C)(C)c1ccc(-c2n[nH]c(=S)n2/N=C/c2ccncc2)cc1` as the compound, how does the outcome read?
The outcome was “inactive”.

Which outcome does the source give for `CC(Cl)C(=O)NNc1cccc(Cl)n1` (centres undefined) here?
The outcome was “inactive”.

For `Cc1nc(N2CCN(Cc3ccc4c(c3)OCO4)CC2)nc2c1C(=O)CC(c1ccco1)C2` (centres undefined), which outcome is on record?
The outcome was “inactive”.

Which outcome does the source give for `O=C(NCc1ccccn1)c1cn(-c2ccccc2)nc1-c1ccc(Cl)cc1` here?
Its outcome is “inactive”.

Which outcome does the source give for `CCc1ccc(C(c2c(C)nn(-c3ccccc3)c2N)c2c(C)nn(-c3ccccc3)c2N)cc1` here?
Its outcome is “inactive”.

Which outcome does the source give for `O=C(COC(=O)c1cn(-c2ccccc2)nc1-c1ccccc1)c1cccc([N+](=O)[O-])c1` here?
The outcome was “inactive”.

Which outcome does the source give for `O=C(OCc1ccccc1)c1cn(-c2ccccc2)nc1-c1ccncc1` here?
Its outcome is “inactive”.
